Laboratory results as given in PubChem BioAssay (NCATS).
Where “and” joins values, the source holds several entries; their conditions need not be identical. Equal entries are not always repeated. Inconclusive results are not listed. Calls of active or inactive are those of the source. Unless noted, calls follow the shape of the dose curve; as a rule, active = well fitted curve in the direction sought with a large enough effect; inconclusive = small, poorly fitted or top-dose-only effect, or another doubt; inactive = no such curve, though single readings can be large; an effect the other way counts as inactive or inconclusive.

Key:
[1] = target: Cytochrome P450 3A4 (Homo sapiens) (UniProt P08684); test: qHTS Assay for Inhibitors and Substrates of Cytochrome P450 3A4 (AID 884); also: series mostly up to about 57 µM; % is scaled to controls: 0 for no effect and ±100 for the full control effect; nearly all actives have a fitted effect of over 50% in size
Sequence of Cytochrome P450 3A4 (Homo sapiens) (P08684 whole entry, looked up): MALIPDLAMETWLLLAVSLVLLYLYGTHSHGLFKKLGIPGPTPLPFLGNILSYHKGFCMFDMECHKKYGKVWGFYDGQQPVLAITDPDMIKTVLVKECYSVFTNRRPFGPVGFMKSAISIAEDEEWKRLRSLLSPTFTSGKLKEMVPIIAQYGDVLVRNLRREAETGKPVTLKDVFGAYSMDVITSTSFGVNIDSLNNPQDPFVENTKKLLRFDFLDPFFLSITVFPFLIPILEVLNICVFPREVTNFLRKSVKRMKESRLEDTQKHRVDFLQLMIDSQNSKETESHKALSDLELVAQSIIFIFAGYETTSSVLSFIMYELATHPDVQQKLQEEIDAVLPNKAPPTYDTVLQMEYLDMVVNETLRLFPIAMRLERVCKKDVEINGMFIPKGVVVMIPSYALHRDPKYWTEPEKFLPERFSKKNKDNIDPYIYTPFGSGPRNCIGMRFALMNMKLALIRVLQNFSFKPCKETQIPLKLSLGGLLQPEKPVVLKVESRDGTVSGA
How it was run: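 Luminescent readout of luciferin produced by CYP3A4 (20 nM) dealkylation of Luciferin-PPXE, 25 uM (its KM). NADPH-driven reaction ran 60 min at RT after 10 min compound preincubation; data scaled to 57 uM ketoconazole as 100% inhibition.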

[2] = Cell Viability - LYMP2-004 (AID 966);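 also: cells exposed to compound for 24 h; plate controls were DMSO only for no effect and tetraoctylammonium bromide control for full effect; nearly all actives have a fitted effect of over 65% in size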
How it was run: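 qHTS cytotoxicity: human lymphoblastoid line, 24 hr compound treatment, 37 C, complete medium. Viability read as cellular ATP via luciferase luminescence; tetraoctylammonium bromide served as positive control.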

[3] = Cell Viability - LYMP2-009 (AID 968);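 also: series mostly up to about 92 µM; cells exposed to compound for 24 h at 37 °C; 0% = DMSO alone and the full-kill end = tetraoctylammonium bromide at 92 µM; nearly all actives have a fitted effect of over 55% in size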
[4] = Cell Viability - LYMP2-010 (AID 981);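 also: cells exposed to compound for 24 hours at 37 °C; % is scaled to controls: 0 for no effect and ±100 for the full control effect; nearly all actives have a fitted effect of over 55% in size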
How it was run: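 Steps: seed 2500 LYMP2-010 cells per well; incubate 5 hr at 37 C; add compound; incubate 24 hr at 37 C; add CellTiter-Glo, wait 30 min at room temperature; read luminescence. Concentration-response fitted to Hill equation for AC50.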

[5] = Cell Viability - LYMP2-012 (AID 982);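 also: cellular ATP by luciferase luminescence where a drop means cytotoxicity; cells exposed to compound for one day before reading; 0% = DMSO only and full loss = 92 µM tetraoctylammonium bromide; nearly all actives have a fitted effect of over 55% in size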
[6] = target: Estrogen receptor (Homo sapiens) (UniProt P03372); test: qHTS assay for small molecule antagonists of estrogen receptor alpha signaling (AID 588513; active = well fitted curve in the direction sought with a large enough effect in the signal ratio, with a control signal flat, not every such curve was filed as active; the % refers to the signal ratio; also: % is scaled to controls: 0 for no effect and ±100 for the full control effect)
Sequence of Estrogen receptor (Homo sapiens) (P03372 whole entry, looked up): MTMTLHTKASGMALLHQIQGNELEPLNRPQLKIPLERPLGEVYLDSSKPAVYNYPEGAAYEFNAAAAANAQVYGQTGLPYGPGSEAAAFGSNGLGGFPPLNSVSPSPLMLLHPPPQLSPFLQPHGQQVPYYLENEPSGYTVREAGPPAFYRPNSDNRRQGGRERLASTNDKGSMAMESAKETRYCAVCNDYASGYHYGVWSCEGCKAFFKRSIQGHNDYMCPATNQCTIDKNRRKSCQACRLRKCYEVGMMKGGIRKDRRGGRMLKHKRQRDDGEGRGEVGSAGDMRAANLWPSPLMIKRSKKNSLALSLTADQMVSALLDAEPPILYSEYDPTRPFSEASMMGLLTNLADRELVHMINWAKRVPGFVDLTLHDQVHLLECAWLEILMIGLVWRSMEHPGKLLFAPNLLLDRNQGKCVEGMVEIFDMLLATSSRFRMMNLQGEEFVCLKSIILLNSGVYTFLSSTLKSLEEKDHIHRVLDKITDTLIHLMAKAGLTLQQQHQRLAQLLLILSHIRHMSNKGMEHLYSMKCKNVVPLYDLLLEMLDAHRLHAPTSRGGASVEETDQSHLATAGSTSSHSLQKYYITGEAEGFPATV
How it was run: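 ER-alpha-UAS-bla GripTite HEK 293 cells in medium with 2% charcoal/dextran-treated FBS were preincubated 4 h at 37 C, dosed with compound (1:2 titration), stimulated with 0.5nM 17-beta-estradiol for 18 h, then read by CCF4 beta-lactamase fluorescence.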

[7] = target: Estrogen receptor (Homo sapiens) (UniProt P03372); test: qHTS assay for small molecule agonists of estrogen receptor alpha signaling (AID 588514; calls by dose curve;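 also: 0% = vehicle only and 100% = reference agonist; nearly all actives have a fitted effect of over 70% in size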)
How it was run: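 Efficacy is expressed against 20 nM 17-beta-estradiol (100%) and DMSO basal (0%); EC50 from Hill equation. Assay: beta-lactamase reporter in ER-alpha-UAS-bla HEK 293 cells, 18 h compound incubation, CCF4 detection.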

[8] = target: Glucocorticoid receptor (Homo sapiens) (UniProt P04150); test: qHTS assay for small molecule agonists of glucocorticoid receptor signaling (AID 588532; active = well fitted curve in the direction sought with a large enough effect in the signal ratio, with a control signal flat; the % refers to the signal ratio;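 also: 100% = dexamethasone at 0.1 µM and 0% = DMSO only wells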); settings: HeLa MMTV-bla, beta-lactamase ratio, agonist, 18 h; active compounds read high; percent of dexamethasone control, DMSO zero
Sequence of Glucocorticoid receptor (Homo sapiens) (P04150 whole entry, looked up): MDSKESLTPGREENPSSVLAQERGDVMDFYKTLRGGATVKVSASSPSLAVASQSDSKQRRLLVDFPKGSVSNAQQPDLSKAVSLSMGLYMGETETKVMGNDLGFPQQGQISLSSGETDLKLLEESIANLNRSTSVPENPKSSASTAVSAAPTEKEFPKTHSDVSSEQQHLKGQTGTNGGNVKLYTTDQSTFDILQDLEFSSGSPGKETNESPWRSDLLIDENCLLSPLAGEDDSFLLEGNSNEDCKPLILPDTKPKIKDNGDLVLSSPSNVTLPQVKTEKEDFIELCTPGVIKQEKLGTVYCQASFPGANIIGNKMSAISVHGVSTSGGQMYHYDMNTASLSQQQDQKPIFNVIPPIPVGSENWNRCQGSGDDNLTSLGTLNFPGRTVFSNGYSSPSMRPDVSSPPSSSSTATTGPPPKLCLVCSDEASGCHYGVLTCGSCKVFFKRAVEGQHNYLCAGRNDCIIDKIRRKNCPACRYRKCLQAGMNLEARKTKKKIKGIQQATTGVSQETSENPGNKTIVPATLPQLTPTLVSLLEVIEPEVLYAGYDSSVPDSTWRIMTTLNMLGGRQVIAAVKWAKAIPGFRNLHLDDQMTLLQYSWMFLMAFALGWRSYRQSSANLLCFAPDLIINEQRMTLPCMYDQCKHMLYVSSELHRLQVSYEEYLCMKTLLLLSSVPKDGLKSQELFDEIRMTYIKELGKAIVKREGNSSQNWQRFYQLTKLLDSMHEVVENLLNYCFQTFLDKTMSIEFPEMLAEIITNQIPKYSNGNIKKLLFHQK
How it was run: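 Stimulation of a glucocorticoid response element-driven beta-lactamase gene was measured in HeLa cells. Responses were scaled between DMSO basal and 0.1 uM dexamethasone, then fitted for half-maximal stimulation.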

[9] = target: Glucocorticoid receptor (Homo sapiens) (UniProt P04150); test: qHTS assay for small molecule antagonists of glucocorticoid receptor signaling (AID 588533; active = well fitted inhibition curve with a large enough effect in the signal ratio, with a control signal flat, not every such curve was filed as active; the % refers to the signal ratio;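 also: cells stimulated with 2 nM dexamethasone as agonist; % is scaled to controls: 0 for no effect and ±100 for the full control effect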)
How it was run: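 Antagonist-mode qHTS: compound titrations added to GRE-bla HeLa cells, then dexamethasone 2 nM final; 18 h, 37 C. CCF4 FRET fluorescence normalized to dexamethasone and DMSO; IC50 from Hill fit.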

[10] = target: Peroxisome proliferator-activated receptor delta (Homo sapiens) (UniProt Q03181); test: qHTS assay for small molecule agonists of peroxisome proliferator-activated receptor delta signaling (AID 588534; calls by dose curve;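 also: 0% = DMSO basal wells and 100% = positive control agonist at 10 µM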)
Sequence of Peroxisome proliferator-activated receptor delta (Homo sapiens) (Q03181 whole entry, looked up): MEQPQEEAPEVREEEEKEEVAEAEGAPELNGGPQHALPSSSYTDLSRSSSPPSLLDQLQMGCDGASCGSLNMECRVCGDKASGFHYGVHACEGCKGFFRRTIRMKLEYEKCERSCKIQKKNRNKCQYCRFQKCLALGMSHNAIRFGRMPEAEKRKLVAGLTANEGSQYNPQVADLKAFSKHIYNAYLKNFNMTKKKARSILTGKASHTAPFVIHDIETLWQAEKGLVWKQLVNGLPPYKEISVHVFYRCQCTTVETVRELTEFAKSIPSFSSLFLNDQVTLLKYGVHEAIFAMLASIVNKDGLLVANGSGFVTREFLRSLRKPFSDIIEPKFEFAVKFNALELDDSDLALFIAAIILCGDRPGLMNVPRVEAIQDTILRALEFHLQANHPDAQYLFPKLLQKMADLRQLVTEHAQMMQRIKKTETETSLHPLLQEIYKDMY
How it was run: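 Agonist-mode qHTS; reporter cells, 5 hrs 37 C pre-incubation; compound titration, 18 hrs 37 C; CCF4 dye, 2 hrs RT; fluorescence read. EC50/efficacy via Hill fit.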

[11] = target: Peroxisome proliferator-activated receptor gamma (Homo sapiens) (UniProt P37231); test: qHTS assay for small molecule agonists of peroxisome proliferator-activated receptor gamma signaling (AID 588536; active = well fitted curve in the direction sought with a large enough effect in the signal ratio, with a control signal flat, not every such curve was filed as active; the % refers to the signal ratio;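 also: 0% = DMSO basal wells and 100% = rosiglitazone at 2 µM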)
Sequence of Peroxisome proliferator-activated receptor gamma (Homo sapiens) (P37231 whole entry, looked up): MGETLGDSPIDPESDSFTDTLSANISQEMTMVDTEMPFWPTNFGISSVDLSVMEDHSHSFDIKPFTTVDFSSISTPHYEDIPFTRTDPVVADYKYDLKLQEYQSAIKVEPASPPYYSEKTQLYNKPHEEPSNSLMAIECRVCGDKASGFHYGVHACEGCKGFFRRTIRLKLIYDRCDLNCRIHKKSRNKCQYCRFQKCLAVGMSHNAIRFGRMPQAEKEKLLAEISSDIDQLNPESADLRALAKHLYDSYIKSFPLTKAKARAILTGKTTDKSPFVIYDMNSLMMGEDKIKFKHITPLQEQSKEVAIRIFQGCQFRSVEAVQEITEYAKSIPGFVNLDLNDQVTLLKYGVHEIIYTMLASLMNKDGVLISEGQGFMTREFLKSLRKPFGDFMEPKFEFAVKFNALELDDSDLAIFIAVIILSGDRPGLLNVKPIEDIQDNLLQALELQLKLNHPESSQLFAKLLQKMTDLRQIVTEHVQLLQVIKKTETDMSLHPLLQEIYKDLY
How it was run: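 Cells were plated and held 6–6.5 h at 37 C, then compounds were added as a titration series. After a further 16 h, CCF4 dye was loaded for 2 h at room temperature and emission at 460/530 nm recorded.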

[12] = target: Thyroid hormone receptor beta (Homo sapiens) (UniProt P10828); test: qHTS assay for small molecule agonists of thyroid hormone receptor beta signaling (AID 588545; calls by dose curve)
Sequence of Thyroid hormone receptor beta (Homo sapiens) (P10828 whole entry, looked up): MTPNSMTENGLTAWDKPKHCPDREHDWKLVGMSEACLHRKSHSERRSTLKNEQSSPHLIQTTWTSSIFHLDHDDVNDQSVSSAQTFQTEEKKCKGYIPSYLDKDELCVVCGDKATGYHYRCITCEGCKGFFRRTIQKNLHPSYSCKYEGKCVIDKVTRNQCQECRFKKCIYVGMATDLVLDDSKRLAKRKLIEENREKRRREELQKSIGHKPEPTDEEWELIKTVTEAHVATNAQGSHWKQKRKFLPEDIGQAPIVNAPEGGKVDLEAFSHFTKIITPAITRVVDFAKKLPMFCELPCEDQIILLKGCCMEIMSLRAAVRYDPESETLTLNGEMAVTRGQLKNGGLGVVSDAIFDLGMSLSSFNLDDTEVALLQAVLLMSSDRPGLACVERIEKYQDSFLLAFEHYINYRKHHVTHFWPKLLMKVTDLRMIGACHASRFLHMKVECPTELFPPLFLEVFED
How it was run: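 HEK 293 TR-UAS-bla; agonist mode; 18 hrs, 37 C; CCF4, ex 405/em 460 and 530 nm; norm. T3 10 nM = 100%, DMSO = 0%; Hill fit → EC50, efficacy.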

[13] = target: Thyroid hormone receptor beta (Homo sapiens) (UniProt P10828); test: qHTS assay for small molecule antagonists of thyroid hormone receptor beta signaling (AID 588547; active = well fitted inhibition curve with a large enough effect in the signal ratio, with a control signal flat, not every such curve was filed as active; the % refers to the signal ratio;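 also: cells stimulated with 0.4 nM T3 agonist during compound exposure; series mostly up to about 77 µM; % is scaled to controls: 0 for no effect and ±100 for the full control effect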); settings: TR-UAS-bla HEK293, beta-lactamase ratio, antagonist mode, 18 h
How it was run: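 TR-UAS-bla GripTite HEK293 cells in 2% charcoal/dextran FBS medium were preincubated 4 h at 37 C, given compound (0.59 nM to 92 uM) plus 0.4 nM T3 (final) for 18 h, then CCF4 for 2 h at RT; Hill fit gave IC50.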

[14] = target: Voltage-gated inwardly rectifying potassium channel KCNH2 (Homo sapiens) (UniProt Q12809); test: qHTS Assay for Small Molecule Inhibitors of the Human hERG Channel Activity (AID 588834);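 also: top concentration of the series differs between compounds; % is scaled to controls: 0 for no effect and ±100 for the full control effect; lower thallium flux fluorescence means stronger hERG block; nearly all actives have a fitted effect of over 50% in size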
Sequence of Voltage-gated inwardly rectifying potassium channel KCNH2 (Homo sapiens) (Q12809 whole entry, looked up): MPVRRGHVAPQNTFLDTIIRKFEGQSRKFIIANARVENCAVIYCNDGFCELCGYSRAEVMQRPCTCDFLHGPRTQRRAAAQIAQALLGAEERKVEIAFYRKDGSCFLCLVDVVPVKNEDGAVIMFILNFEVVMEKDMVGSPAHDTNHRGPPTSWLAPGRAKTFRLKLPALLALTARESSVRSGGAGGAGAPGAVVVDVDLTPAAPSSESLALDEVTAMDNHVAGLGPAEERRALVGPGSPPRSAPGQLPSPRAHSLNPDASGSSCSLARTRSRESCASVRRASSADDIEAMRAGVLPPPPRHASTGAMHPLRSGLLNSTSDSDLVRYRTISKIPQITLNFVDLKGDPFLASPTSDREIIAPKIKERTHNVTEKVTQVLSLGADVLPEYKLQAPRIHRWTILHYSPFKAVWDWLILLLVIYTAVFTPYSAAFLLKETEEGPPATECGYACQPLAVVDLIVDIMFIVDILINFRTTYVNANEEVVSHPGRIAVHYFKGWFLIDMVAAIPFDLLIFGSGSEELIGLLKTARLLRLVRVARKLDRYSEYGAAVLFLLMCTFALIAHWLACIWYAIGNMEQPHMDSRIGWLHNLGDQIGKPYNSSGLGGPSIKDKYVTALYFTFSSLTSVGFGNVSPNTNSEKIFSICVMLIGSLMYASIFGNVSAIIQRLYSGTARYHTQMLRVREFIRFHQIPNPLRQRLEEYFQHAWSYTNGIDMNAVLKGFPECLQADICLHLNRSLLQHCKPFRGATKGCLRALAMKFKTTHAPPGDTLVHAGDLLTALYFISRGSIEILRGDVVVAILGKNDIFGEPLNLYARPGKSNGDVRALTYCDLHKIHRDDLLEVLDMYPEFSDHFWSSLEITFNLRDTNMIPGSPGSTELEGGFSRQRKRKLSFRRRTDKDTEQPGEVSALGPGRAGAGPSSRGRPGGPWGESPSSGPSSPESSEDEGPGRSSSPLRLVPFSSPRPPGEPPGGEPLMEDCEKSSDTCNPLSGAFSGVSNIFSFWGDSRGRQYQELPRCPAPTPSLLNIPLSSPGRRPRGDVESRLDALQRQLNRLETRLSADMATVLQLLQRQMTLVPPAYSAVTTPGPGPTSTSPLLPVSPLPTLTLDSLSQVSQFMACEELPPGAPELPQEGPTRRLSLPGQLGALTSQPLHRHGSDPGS
How it was run: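 In hERG-transduced U2OS cells, dye-loaded for 1 hr at room temperature in dark, test compounds incubated 10 min at 37 °C before thallium stimulation. AC50 values derived by Hill modelling of concentration-response.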

[15] = qHTS assay for small molecule activators of the p53 signaling pathway (AID 651743; active = well fitted activation curve with a large enough effect in the signal ratio, not every such curve was filed as active; the % refers to the signal ratio; also: series mostly up to about 92 µM; % of control where 0% means no effect); settings: HCT-116 p53RE-bla, beta-lactamase FRET ratio, 16 h; activation: active compounds read high
How it was run: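 Agonist-mode quantitative HTS in HCT-116 cells carrying a p53-response-element beta-lactamase reporter; 16 h compound treatment at 37 C, then FRET substrate loading for 2 h at room temperature and fluorescence read.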

[16] = target: Nuclear receptor ROR-gamma (Homo sapiens) (UniProt P51449); test: qHTS assay for small molecule antagonists of the retinoid-related orphan receptor gamma (ROR-gamma) signaling pathway (AID 651802);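 also: CHO cells with doxycycline-induced ROR-gamma expression; series mostly up to about 92 µM; % is scaled to controls: 0 for no effect and ±100 for the full control effect; nearly all actives have a fitted effect of over 60% in size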
How it was run: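 Steps: cells dispensed; compound or DMSO transferred by pin tool; doxycycline added to induce the ROR response element-driven luciferase; plates held 16hr at 37C; ONE-Glo added and luminescence measured.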

[17] = qHTS assay for small molecule antagonists of the retinoid-related orphan receptor gamma (ROR-gamma) signaling pathway - cell viability counter screen (AID 720652; active = well fitted curve in the direction sought with a large enough effect in the repeat runs; an effect the other way counts as inactive or inconclusive;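 also: CHO reporter cells with doxycycline-induced ROR-gamma expression; series mostly up to about 92 µM; compound exposure lasted 16 hr before ATP read; % is scaled to controls: 0 for no effect and ±100 for the full control effect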)
How it was run: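 Steps: seed CHO cells bearing TET-inducible ROR and ROR response element-luciferase; rest 5 hr at 37 C; add compound, then doxycycline; incubate 16 hr; add CellTiter-Glo and read luminescence as ATP-based viability.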

[18] = MultiTox-Fluor Cytotoxicity Assay - LYMP1-001 - Live Cells (AID 947);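 also: 0% = DMSO only and full inhibition = tetraoctylammonium bromide control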
[19] = target: Nuclear receptor subfamily 1 group I member 2 (Rattus norvegicus) (UniProt Q9R1A7); test: qHTS assay for small molecule activators of the rat pregnane X receptor (rPXR) signaling pathway (AID 651751; call rule not given here; also: 0% is about no effect); settings: rPXR reporter cells, luciferase (One-Glo), 24 h
Sequence of Nuclear receptor subfamily 1 group I member 2 (Rattus norvegicus) (Q9R1A7 whole entry, looked up): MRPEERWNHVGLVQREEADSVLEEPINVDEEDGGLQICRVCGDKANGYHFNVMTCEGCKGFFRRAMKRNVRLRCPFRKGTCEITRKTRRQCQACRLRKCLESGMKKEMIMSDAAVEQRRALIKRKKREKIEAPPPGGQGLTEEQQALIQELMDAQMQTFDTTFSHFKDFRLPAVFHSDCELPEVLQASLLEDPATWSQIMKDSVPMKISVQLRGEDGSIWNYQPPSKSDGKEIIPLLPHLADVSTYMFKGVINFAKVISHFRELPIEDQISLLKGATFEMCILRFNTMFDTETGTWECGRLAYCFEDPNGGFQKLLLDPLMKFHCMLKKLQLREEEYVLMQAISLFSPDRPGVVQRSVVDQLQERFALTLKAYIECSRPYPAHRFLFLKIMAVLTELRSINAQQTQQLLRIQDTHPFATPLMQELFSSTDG

[20] = qHTS assay for small molecule activators of the human pregnane X receptor (PXR) signaling pathway (AID 720659; call rule not given here; also: 0% is about no effect)

[O-][Br+2]([O-])O
inactive: Potency [1] | Potency [2] | Potency [3] | Potency [4] | Potency [5] | Potency [6] | Potency [7] | activation [8] 11.8% and -3.56% | Potency [9] | outcome [10] | outcome [11] | outcome [12] | activity change % (negative = inhibition) [13] 6.91% and -5.45% | Potency [14] | activation [15] -0.499% and 0.319% | Potency [16] | Potency [17]

ClC(Cl)=C(Cl)Cl
inactive: Potency [1] | Potency [18] | Potency [2] | Potency [3] | Potency [4] | Potency [5] | outcome [11] | outcome [12] | activity change % (negative = inhibition) [13] -10.3% and -3.55% | Potency [14] | activation [15] -0.0832% and 0.219% | Potency [16] | Potency [17] | max response [19] -0.799% and 2.48% | outcome [20]

C=CC(N)=O
inactive: Potency [18] | Potency [2] | Potency [3] | Potency [4] | Potency [5] | Potency [6] | activation [8] -1.03% and 0.342% | Potency [9] | outcome [10] | activation [15] -1.86% and -1.05% and 3.38% | Potency [16] | Potency [17] | max response [19] 2.43% and 2.67% and -1.89% | outcome [20]

O=C(Cl)C(Cl)(Cl)Cl
inactive: Potency [1] | Potency [18] | Potency [2] | Potency [3] | Potency [4] | Potency [5] | Potency [6] | Potency [7] | activation [8] -1.29% | Potency [9] | outcome [10] | outcome [11] | outcome [12] | activity change % (negative = inhibition) [13] -5.79% | Potency [14] | activation [15] -0.85% | Potency [16] | Potency [17] | max response [19] -0.469% | outcome [20]

CC(O)CCl (configuration not stated)
inactive: Potency [1] | Potency [18] | Potency [2] | Potency [3] | Potency [4] | Potency [5] | Potency [6] | Potency [7] | activation [8] -3.59% and -2.54% | Potency [9] | outcome [10] | outcome [11] | outcome [12] | activity change % (negative = inhibition) [13] -4.17% | Potency [14] | Potency [16] | Potency [17] | max response [19] 4.48% and -2.85% | outcome [20]

CCCCCCCCCCCC(=O)O
inactive: outcome [10]

O=[N+]([O-])c1ccc(Cl)c(Cl)c1
inactive: Potency [1] | Potency [18] | Potency [2] | Potency [3] | Potency [4] | Potency [6] | Potency [7] | activation [8] 0.986% | Potency [9] | outcome [10] | outcome [11] | outcome [12] | activity change % (negative = inhibition) [13] -4.24% | Potency [14] | Potency [16] | Potency [17] | max response [19] 0.633% | outcome [20]

C=CCc1ccc(OC)c(OC)c1
inactive: outcome [10]

COc1ccc(N)cc1
inactive: Potency [1] | Potency [18] | Potency [2] | Potency [3] | Potency [4] | Potency [5] | activation [8] -7.51% and 3.18% | Potency [9] | outcome [10] | outcome [11] | outcome [12] | activity change % (negative = inhibition) [13] 8.16% and -11.7% | Potency [14] | activation [15] -2.17% and -1.84% | Potency [16] | Potency [17] | outcome [20]

CCCCCCCC(=O)Cl
inactive: Potency [1] | Potency [18] | Potency [2] | Potency [3] | Potency [4] | Potency [5] | Potency [6] | Potency [7] | activation [8] 5.97% | Potency [9] | outcome [10] | outcome [11] | outcome [12] | activity change % (negative = inhibition) [13] 11.9% | Potency [14] | activation [15] -1.82% | Potency [16] | Potency [17] | max response [19] 5.82% | outcome [20]
